Our source for the activation values is PubChem BioAssay AID1276 (Columbia University Molecular Screening Center, 2008).

In all, about 190,000 compounds went through this assay and about 2,000 (1.1%) were called active. The entries come from a sample that favours actives as a whole. Unmarked numbers belong to inactive results.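 The calls were made as follows: active = activation above a set limit, based on mean plus 3 SD of controls (cut at about 140% in these data); inconclusive = one replicate above the limit, the other below; inactive = the rest.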

The assay can be described thus: APP 5'UTR reporter signal increase – luciferase, SH-SY5Y cells, primary screen (AID 1276). Particulars: SH-SY5Y APP 5'UTR luciferase reporter, luminescence; at 2 µM; hits give high values; zero percent = DMSO vehicle wells. (A reporter such as luciferase makes a cellular process visible.)
Take `COc1ccc(-c2csc(Nc3ccc(O)cc3)n2)cc1`: the activation was 120%.

`Cc1cc([N+](=O)[O-])ccc1NC1CCCC1`: the activation is -0.84%. Next, `CCC(=O)NC(=Nc1nc2ccccc2s1)NC(=O)CC`: 147% (active); `O=C(COc1ccc(S(=O)(=O)N2CCCCC2)cc1)NCc1ccccn1`: 2.08%; `CCS(=O)(=O)c1ccc2oc(SCC(=O)N3c4ccccc4CC3C)nc2c1` (stereo unspecified): 12.2%.

As to `CCOc1ccc2cc(C#N)c(SCC(=O)OC)nc2c1`, the activation is 159% (active).

Turning to `COc1ccc2oc(-c3cccc(NC(=O)CSc4ccc(Cl)cc4)c3)nc2c1`, the activation was 48.5%.

Consider `COc1ccc(C(=O)Nc2ccc3c(c2)OCO3)cc1OC`, for which the activation was 35.6%. The figure for `Cc1cc(C)c(NC(=O)c2oc3ccccc3c2COc2ccccc2)c(C)c1` is -0.13%; for `COc1cccc2sc(NNC(=O)c3nc4ccccc4s3)nc12` it is 7.9%; for `CC1Cc2ccccc2N1C(=O)CSc1nnc(C2CC2)n1C` (stereo unspecified) it is 23.3%. The figure for `c1csc(-c2nc(-c3ccncc3)no2)c1` is 55.4%; for `COc1cccc(-n2c(=S)[nH]c3c(oc4ccccc43)c2=O)c1` it is 23%; for `OCC1(CCOc2ccccc2)CCN(Cc2cn[nH]c2-c2ccccc2)CC1` it is 7.79%. The figure for `COc1ccc(-n2nnnc2-c2nc3ccccc3s2)cc1` is 237% (active); for `C/C(=C\C(=O)c1ccccc1)Nc1cccc(O)c1` it is 33.4%; for `O=C(Nc1ccn(Cc2ccc(F)cc2)n1)c1ccncc1` it is -11.3%.

`O=C(Nc1ccn(Cc2ccccc2)n1)c1n[nH]c([N+](=O)[O-])c1Cl`: the activation was 129%. The figure for `O=C(/C=C/c1ccc(N2CCOCC2)cc1)c1ccccc1` is 140% (active). The figure for `NC(=NC(=O)c1ccccc1)N1CCOCC1` is 9.73%. As to `CCN(CC)CCNC(=O)c1sc2ncn(CC(=O)Nc3ccc(C)c(Cl)c3)c(=O)c2c1C`, the activation is 11.4%. Take `O=C(NC1CCCC1)c1ccc(Br)s1`: the activation is -4.11%. The figure for `O=C(CSc1ccc([N+](=O)[O-])cn1)Nc1ccc(N2CCOCC2)c(Cl)c1` is -13%.

As for `O=c1oc2ccccc2cc1-c1csc(Nc2ccc(O)cc2)n1`, the activation was 61%.

For `COc1cccc(N(C(=O)C2COc3ccccc3O2)C(C(=O)NC2CCCCC2)c2ccc(O)cc2)c1` (stereo unspecified), the activation was -0.98%. Next, `O=C(CSC(=S)N1CCOCC1)c1ccccc1`: 139% (active); `CC(C)n1c(O)c(N=Nc2ccccn2)c2ccccc21`: 3.63%; `COc1ccccc1OCc1nc2ccccc2s1`: 142% (active).

With `COCCNc1nc2nonc2nc1N1CCCC1c1nccs1` (stereo unspecified), the activation is 2.4%.

Consider `CC(C)(C)CN1CCNC(=O)C1CC(=O)NC1Cc2ccccc2C1` (stereo unspecified), for which the activation is -10.9%.

With `O=C(NNC(=S)NCCCN1CCOCC1)c1ccncc1`, the activation is 1.62%. Consider `Cc1ncc(CC(=O)n2cc(C(=O)c3cc(Cl)ccc3O)cn2)s1`, for which the activation was 6.84%.

As for `Cc1ccc(-c2cn3cc([N+](=O)[O-])ccc3n2)cc1`, the activation was 120%. The figure for `CCOc1ccc2nc(SC(CC)C(=O)Nc3cc(C)on3)sc2c1` (stereo unspecified) is 1.9%; for `CN1CCNC(=O)C1CC(=O)NCCC1=CCCCC1` (stereo unspecified) it is 9.01%. Next, `CCOc1cccc(/C=C/c2ccc3ccccc3n2)c1OC(C)=O`: 216% (active).

Take `Cn1cnnc1SCC(=O)Nc1ccc(N2CCOCC2)cc1`: the activation was 5.51%. Next, `COc1ccc(OC)c(/C=C/C(=O)OCC(=O)Nc2ccc3c(c2)OCCO3)c1`: -19.2%.

Consider `NS(=O)(=O)c1ccc(NC(=O)COC(=O)C2(c3ccc(F)cc3)CCCC2)cc1`, for which the activation is 5.99%. The figure for `CCC1(C(=O)c2ccccc2)C(c2cccc([N+](=O)[O-])c2)C1(C(=O)OC)C(=O)OC` (stereo unspecified) is -17.3%; for `CCc1ccc(NC2Nc3cc(C)nn3S2)cc1` (stereo unspecified) it is 166% (active); for `Cc1ccc(C(=O)OC(C)CN2CCOCC2)cc1` (stereo unspecified) it is -15.7%. The figure for `CCN(CC)CCOC(=O)c1ccc(NC(=O)CNC(=O)c2ccccc2)cc1` is 18.8%.

For the compound `CCc1ccc(NC(=O)N2CCN(c3ccccc3)CC2)cc1`, the activation is 1.57%. For `Cc1cc(C)nc(N/N=C/c2c(C)oc3ccccc23)n1`, the activation is 22.1%. For `CC(C)CC(=O)N/C(N)=N/c1nc2ccccc2s1`, the activation was 203% (active). The figure for `CCCCOc1ccc(C(=O)NCC(=O)OCC(=O)N2CCN(S(=O)(=O)c3ccc(C)cc3C)CC2)cc1` is -1.98%. Next, `C=CCO/N=C/C1=C(O)C(C(=O)OC)C(C)(C)CC1=O` (stereo unspecified): 7.9%; `COc1ccc(CCNc2nc(-c3cccc(NC(C)=O)c3)cs2)cc1OC`: 13%. For the compound `COC(=O)c1sc(NC(=O)c2ccc(OC)cc2OC)nc1C`, the activation is 137% (active).

Take `COc1cccc(N(Cc2nnc3n2CCCCC3)C(=O)Nc2ccccc2F)c1`: the activation is 3.63%. On to `COc1ccc(C2=Nc3cc(C)ccc3OC2)cc1`, for which the activation was 151% (active). With `O=[N+]([O-])c1ccccc1N/N=C1\CCc2ccccc21`, the activation is 120%.

As to `CCn1c(SCc2cc(=O)n3ccsc3n2)nc2ccccc21`, the activation was -4.54%. The figure for `Cc1cccc(-n2c(O)c(C=Nc3ccccc3N)c(=O)[nH]c2=O)c1` is 148% (active). The figure for `COc1ccc(Br)cc1C(=O)NC(=S)Nc1cc(-c2nc3ccccc3[nH]2)ccc1C` is 21.4%; for `COC(=O)CSc1nc(C)c2ccc(OC)cc2n1` it is 0.88%. The figure for `C=CCNC(=S)N1CCN(CCN=Cc2c(C)[nH]n(-c3ccc([N+](=O)[O-])cc3)c2=O)CC1` is 1.34%; for `CCOc1ccc(-c2nnc(-c3ccco3)o2)cc1` it is 147% (active); for `COc1ccc(C(=O)NC2CCN(C(=S)Nc3ccccc3)CC2)cc1` it is -16.7%. Take `CCCNS(=O)(=O)c1ccc(CCC(=O)N2CCCC2)cc1`: the activation is 4.45%. On to `CC(=O)Nc1cccc(C(=O)Nc2nc(C)cs2)c1`, for which the activation was 30.8%. `COCCNC(=O)c1ccc(N2CCC3(CC2)OCCO3)c([N+](=O)[O-])c1`: the activation is 5.47%. Next, `Cc1cc(C)n(CCNCc2c(C(=O)N3C[C@@H](C)O[C@@H](C)C3)nc3ccc(Cl)cn23)n1`: 13.1%; `O=C(C1CCCO1)N(c1ccc(F)cc1)C1C=CS(=O)(=O)C1` (stereo unspecified): 5.93%.

Regarding `CC(C)(C)NC(=O)CN(C(=O)c1ccc(Cl)nc1)c1cccc2ccccc12`, the activation was -19.3%.
